# Source: PubChem BioAssay (several laboratories)
# Compounds with a hit are over-represented: about 0.5% of the library has one in this group of screens.
# E coli growth-1: blocks Escherichia coli growth | 330,000 tested, 0.21% active | AID 1053175 | OD600 absorbance (no concentration beside the values) | OD600, 23 h; hits give low values;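 active = OD600 absorbance below the run mean of sample wells minus 3.6 SD, in any replicate, cut at about 0.56 in these data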
# AddAB inh: less growth of phage-infected E. coli with AddAB; E. coli expressing H. pylori AddAB, absorbance growth; inhibition, % at 11.9 µM; 330,000 tested, 0.29% active; AID 435030; in the data active = inhibition above about 12%;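 also: 0% = vehicle wells of infected cells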
# phage Ecoli inh: E. coli growth loss with phage present | growth absorbance | inhibition, % at 11.9 µM | 360,000 tested, 0.26% active | AID 651602; in the data active = inhibition above about 11%
# Tat export inh: E. coli Tat transport inhibition. 340,000 tested, 0.036% active. E. coli MC4100 TorA-mCherry Tat export, fluorescence. inhibition, % at 10 µM;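 active = mean replicate inhibition at least 50% and at least half of replicates individually reaching 50%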;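 also: exported cargo escapes ClpAP degradation while cytoplasmic cargo is degraded and loses fluorescence; 0% = median of neutral control wells and 100% = median of NaSCN control wells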
# E coli growth-2: reduces bacterial viability in AddAB counter-screen | E. coli V3065 growth, OD600 absorbance, 18 h | inhibition, % at 11.9 µM | 330,000 tested, 0.27% active;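 active = inhibition above the campaign's mean inhibition across all tested compounds plus 3 SD, cut at about 9.9% in these data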;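 also: uninfected addAB+ strain grown without phage in ampicillin broth; 0% = DMSO wells and 100% = ciprofloxacin 0.95 µg/ml wells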
# AddAB confirm: confirmation screen: growth loss of phage-infected E. coli expressing H. pylori AddAB. shares compounds with AddAB inh. E. coli V3065 expressing H. pylori AddAB, T4 phage, OD; T4 phage with gene 2 nonsense mutations. inhibition, % at 11.9 µM. 880 tested, 64% active. AID 488942;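 active = mean inhibition above a set limit taken from the earlier primary screen, cut at about 13% in these data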;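 also: higher means less bacterial growth since AddAB block lets phage replicate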
# RecBCD counter: counter-screen: growth loss of RecBCD+ E. coli with mutant T4 phage. E. coli V66 + mutant T4 phage, OD growth. AID 488955. shares compounds with AddAB inh. inhibition, % at 11.9 µM. 880 tested, 73% active;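 active = mean inhibition above the mean of solvent-only control wells plus 3 SD, cut at about 4% in these data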;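 also: optical density read after an 18 h incubation at 37 °C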
# Bact viability: reduces bacterial viability, AddAB inhibitor counter-screen | inhibition, % at 11.9 µM | 880 tested, 35% active | shares compounds with AddAB inh | absorbance (AddAB counterscreen); in the data active = inhibition above about 25%
# RecBCD conf: growth loss of phage-infected V66 E. coli, RecBCD confirmation screen. E. coli V66 + T4 2- phage, growth OD. inhibition, % at 11.9 µM. 890 tested, 45% active. shares compounds with phage Ecoli inh. AID 651982;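 active = mean inhibition over triplicates exceeding the hit threshold derived in the original primary screen, cut at about 11% in these data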
# Ecoli viability: bacterial viability inhibition counter-screen for RecBCD | shares compounds with phage Ecoli inh | E. coli viability, absorbance (OD) growth | inhibition, % at 11.9 µM | 890 tested, 29% active; in the data active = inhibition above about 20%;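 also: E. coli strain V66 grown with compound alone and no phage infection; 0% = bacteria with DMSO vehicle only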
# AddAB counter: growth loss of phage-infected AddAB E. coli, RecBCD counter-screen; shares compounds with phage Ecoli inh; E. coli expressing H. pylori AddAB + T4 phage, OD growth; gene 2 mutant T4, recBCD-deleted host; inhibition, % at 11.9 µM; 890 tested, 45% active; AID 651984;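 active = mean inhibition above the solvent-only control wells' mean plus 3 SD, cut at about 22% in these data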;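 also: higher means less bacterial growth from phage killing when AddAB is blocked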
# * hit, by the source's call; / = not tested or not shown; ! = a repeat was not active.
SMILES,E coli growth-1,AddAB inh,phage Ecoli inh,Tat export inh,E coli growth-2,AddAB confirm,RecBCD counter,Bact viability,RecBCD conf,Ecoli viability,AddAB counter
CS(=O)(=O)c1ccc([C@@H](O)[C@@H](CO)NC(=O)C(Cl)Cl)cc1,/,29*,27*,15,29*,10,27*,0,35*,25*,6
O=C(CNC(=O)c1ccccc1)N/N=C/c1ccc([N+](=O)[O-])o1,/,28*,20*,0,23*,98*,10*,29*,15*,13,82*
COc1ccc(NC(=O)NNC(=O)c2cc(C3CC3)nc3ccccc23)c(OC)c1,0.68,2,1,-5,-3,/,/,/,/,/,/
O=C(CSC1=NNC(c2ccccn2)S1)Nc1ccccc1 (configuration not stated),0.66,13*,11*,-15,9,35*,14*,21,10,13,38*
NC(=O)c1ccsc1NC(=O)c1ccc([N+](=O)[O-])o1,0.2*,96*,21*,-10,88*,100*,20*,68*,13*,16,101*
COc1ccc(C2C=CCN(S(=O)(=O)c3ccc(C)cc3)C(Cc3ccccc3)C(=O)N2Cc2ccc(F)cc2)cc1 (configuration not stated),0.73,/,/,/,/,/,/,/,/,/,/
CCOC(=O)CC(C(C)=NO)c1ccccc1 (configuration not stated),0.69,/,/,/,/,/,/,/,/,/,/
C#CCOCCOCCOCCNc1nc(N2CCN(C(=O)C(CCC(=O)O)n3cc(C(N)CCCCN)nn3)CC2)nc(N2CCN(C(=O)C(CCCCN)n3cc(C(N)CC(N)=O)nn3)CC2)n1 (configuration not stated),0.71,/,/,/,/,/,/,/,/,/,/
O=c1ccsn1Cc1ccccc1,0.044*,75*,14*,22,9,102*,29*,26*,8,10,77*
CN1CCN(C(c2ccc(C(F)(F)F)cc2)c2ccc3cccnc3c2O)CC1 (configuration not stated),/,17*,17*,/,27*,12,9.7*,7,4,4,7
CCN(CC)c1ccc(/C=N/NC(=S)NCc2ccccc2)c(O)c1,/,12*,14*,1,15*,9,14*,16,9,9,20
Cc1cc([N+](=O)[O-])nn1Cc1ccc(C(=O)N/N=C/c2ccc(O)cc2O)cc1,/,19*,17*,-2,20*,23*,19*,13,5,7,10
O=c1c2ccccc2nc(N/N=C/c2c(O)ccc3ccccc23)n1O,/,19*,21*,4,24*,24*,21*,17,12*,16,17
NC(=S)NN=Cc1cn(CCC(=O)O)nc1-c1cccc(Br)c1,0.7,/,/,/,/,/,/,/,/,/,/
CCn1cc(C(=O)O)c(=O)c2cc(F)c(N3CCN(C(=S)NC(=O)c4ccccc4Br)CC3)cc21,0.067*,97*,94*,11,99*,103*,22*,102*,101*,102*,102*
Cc1ccc(S(=O)(=O)N2CCC(C(=O)NNC(=O)c3ccccc3O)CC2)cc1,0.73,10,9,-2,6,/,/,/,/,/,/
Cc1nnsc1C(=O)NN=Cc1cccc(C(F)(F)F)c1,0.69,/,/,/,/,/,/,/,/,/,/
CCCCC(=O)NC(c1ccc(N(CC)CC)cc1)c1ccc2cccnc2c1O (configuration not stated),/,20*,19*,1,17*,24*,17*,19,12*,14,19
Oc1ccc(CC2CNCCN2CCc2cc(C(F)(F)F)cc(C(F)(F)F)c2)cc1 (configuration not stated),0.65,/,/,/,/,/,/,/,/,/,/
C=CCNC(=S)N1CCN(c2cc3c(cc2F)c(=O)c(C(=O)O)cn3CC)CC1,0.076*,100*,41*,7,99*,103*,101*,104*,103*,105*,104*
Cc1nc2ccc(C(=O)N/N=C/c3cc([N+](=O)[O-])ccc3O)cc2[nH]1,/,19*,17*,-2,17*,8,14*,12,4,9,12
Nc1ncnc2c1ncn2[C@H]1CC[C@@H](CO)O1,0.36*,76*,53*,14,75*,94*,48*,89*,60*,55*,88*
CC(=O)c1cccc(NC(=O)c2ccc([N+](=O)[O-])o2)c1,0.44*,89*,16*,0,83*,101*,19*,71*,10,13,84*
CC(C)Oc1ccc(Cc2cnc(N)nc2N)cc1,0.046*,12*,12*,5,9,53*,14*,12,11*,7,12
C=C1c2cccc(O)c2C(O)=C2C(=O)[C@]3(O)C(O)=C(C(N)=O)C(=O)[C@@H](N(C)C)[C@@H]3[C@@H](O)[C@H]12,0.059*,57*,100*,140*,47*,97*,99*,97*,104*,105*,104*
CCn1cc(C(=O)O)c(=O)c2cc(F)c(N3CCN(C(=S)NC(=O)c4cccc(F)c4)CC3)cc21,0.071*,98*,42*,4,99*,100*,100*,100*,101*,101*,101*
O=c1[nH]c2ccccc2n1CCCOc1ccccc1,0.7,1,0,29,-2,/,/,/,/,/,/
